For orientation: AC50 means the midpoint of the concentration-response curve, whichever way the signal moves.

Where “and” joins values, the source holds several entries; their conditions need not be identical. Equal values may be shown once. In all, about 16,000 compounds went through this assay and about 5,800 (36%) were called active. About 23% were inconclusive and are not listed. Calls come from the whole dose curve; as a rule, active = well fitted curve in the direction sought with a large enough effect; inconclusive = small, poorly fitted or top-dose-only effect, or effect the other way; inactive = no such curve, though single readings can be large or run the other way. This is one part of the list. More than one record can exist for a structure, and the calls need not agree.
% is set by controls: 0 for no effect and ±100 for the full control effect.

The assay deals with Cytochrome P450 2C19 (Homo sapiens) (UniProt P33261). The experiment in a line: Cytochrome panel assay with activity outcomes. The conditions noted are these: recombinant CYP, pro-luciferin dealkylation, luminescence, p450-cyp2c19; series mostly up to 57.1 µM; activity, negative = inhibition: at the top concentration.
Sequence of Cytochrome P450 2C19 (Homo sapiens) (P33261 whole entry, looked up): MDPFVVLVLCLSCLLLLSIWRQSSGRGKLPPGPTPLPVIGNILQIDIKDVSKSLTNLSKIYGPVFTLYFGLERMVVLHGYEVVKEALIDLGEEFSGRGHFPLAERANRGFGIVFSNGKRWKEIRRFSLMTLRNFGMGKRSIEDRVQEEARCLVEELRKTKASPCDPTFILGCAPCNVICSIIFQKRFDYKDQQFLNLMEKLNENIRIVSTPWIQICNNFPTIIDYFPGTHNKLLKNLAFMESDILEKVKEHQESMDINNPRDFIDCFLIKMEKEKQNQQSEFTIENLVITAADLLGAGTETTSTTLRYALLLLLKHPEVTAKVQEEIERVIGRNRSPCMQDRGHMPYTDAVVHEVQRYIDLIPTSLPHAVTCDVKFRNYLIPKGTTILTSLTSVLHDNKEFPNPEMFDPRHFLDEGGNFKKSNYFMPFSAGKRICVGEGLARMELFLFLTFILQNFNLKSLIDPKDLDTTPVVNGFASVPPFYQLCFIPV
In the case of `CCN1C(=O)c2cccc3c(NC(=O)c4cccc(N5C(=O)CCC5=O)c4)ccc1c23`, the “activity, negative = inhibition” value is -13.5% (inactive).
As for `COc1cccc(Cn2c(=O)c(-c3cn(C)c4ccccc34)nc3cnc(OC)nc32)c1`, the AC50 entry was “inactive”.
On to `C=CCSc1ccsc1C(=O)O`, for which the “activity, negative = inhibition” value was -21.7% (inactive).
For `NCCSS(=O)(=O)CCN`, the “activity, negative = inhibition” value was 4.15% [at 11.4 µM] (inactive).
On the same count and under the same terms, in the case of `C=CC1=C(C(=O)O)N2C(=O)[C@@H](NC(=O)/C(=N\OCC(=O)O)c3csc(N)n3)[C@@H]2SC1` it was 21.8% [at 25.6 µM] (inactive).
Take `Cc1ccnc(NCn2nnc3ccccc32)c1`: the AC50 is 15.8 µM (active).
Take `CN(C)/C=C/C(=O)c1ccc(Cl)cc1`: the AC50 is 11.2 µM (active).
On to `C[C@H](C(=O)c1ccccc1)[C@@H](c1ccccc1)N1CCOCC1`, for which the AC50 is 1.58 µM (active).
Regarding `NC(=O)NC(=O)CSc1nnc(-c2ccco2)n1Cc1ccccc1`, the “activity, negative = inhibition” value was -15.5% (inactive).
Still for that read-out and setting: then `C[N+](C)(C)CCO`, with -4.75% (inactive).
As to `Cc1ccc(OCCCN2C(=O)C(=O)c3cccc(C)c32)cc1`, the AC50 was 3.98 µM (active).
On to `CC(=O)N1CCC2(CCCN(c3ncccn3)C2)CC1`, for which the “activity, negative = inhibition” value is -33.5% (inactive).
The same measure, in the same setting: then `CCCCNC(=O)NC1C(NC(=O)NCCCC)N(C)C(=O)N1C` (stereo not drawn), with -13.7% (inactive).
The same measure, in the same setting: then `NCCNCC1CCNCC1`, with 2.44% [at 11.4 µM] (inactive).
With `COC(=O)[C@@]1(Cc2ccc(F)cc2)[C@H]2c3cc(C(=O)N4CCCC4)n(Cc4ccc(C)o4)c3C[C@H]2CN1C(=O)c1ccccc1`, the AC50 was 5.01 µM (active).
Same read-out and setting: in the case of `COc1ccc(CNc2cc(-c3ccccc3Cl)ncn2)c(OC)c1` it was 2 µM (active); in that of `Cn1c(=O)n(C)c2cc(/C=N/NC(=O)c3ccc(Cl)cc3Cl)ccc21`, 3.98 µM (active).
As to `CC(C)Oc1ccc(C(=O)Nc2ccc(NC(=O)c3ccco3)c(Cl)c2)cc1`, the AC50 was 3.98 µM (active).
In the case of `Cn1c(=O)c2[nH]c(CCC(=O)O)nc2n(C)c1=O`, the activity, negative = inhibition was 12% [at 11.4 µM] (inactive).
Still for that read-out and setting: then `O=C(c1cc(C(F)(F)F)cc(C(F)(F)F)c1)N1CCC2(CC1)CCN(c1ccncc1)CC2`, with -12% (inactive).
On the same count and under the same terms, then `COc1ccc(O)c(/C=N/NC(=O)CSc2nnc(C)n2-c2ccccc2)c1`, with -22.6% (inactive).
As to `CC(=O)N1CCC2(CC1)CN(c1ccccn1)C2`, the “activity, negative = inhibition” value was 9.66% (inactive).
Same read-out and setting: then `COc1ccc(Nc2cc(C(=O)NCCCN3CCN(C)CC3)c3ccccc3n2)cc1`, with 11.9% (inactive).
On to `CC(C)(C[C@@]1(C)NC(=O)NC1=O)OCc1ccccc1`, for which the activity, negative = inhibition was 18.1% [at 11.4 µM] (inactive).
In the case of `CNc1nc(Cl)nc(NC(C)(C)C)n1`, the half-maximal activity concentration (AC50) is 14.1 µM (active).
On the same count and under the same terms, in the case of `N=c1n(CCN2CCOCC2)c2ccccc2n1CC(=O)c1ccc(Cl)c(Cl)c1` it was 6.31 µM (active).
For the compound `CS(=O)(=O)Nc1cccc(-c2cncnc2NCc2cccnc2)c1`, the AC50 was 3.16 µM (active).
As for `COc1cccc(-c2cncnc2Nc2ccc(F)cc2)c1`, the AC50 is 0.398 µM (active).
`COc1cc(NC(=O)c2ccccc2Cl)ccc1NC(=O)c1ccco1`: the AC50 is 8.91 µM (active).
Same read-out and setting: in the case of `CNCCCCCCCCSc1nc(C(C)C)ccc1C(=O)c1cccs1` it was 15.8 µM (active).
With `COc1ccc(-n2c(=O)c(-c3ccccc3)nc3cnc(N4CCNCC4)nc32)cc1`, the “activity, negative = inhibition” value is -16.4% (inactive).
`COCC(=O)N1CCC[C@@]2(CCN(C(=O)Nc3cccc(F)c3)C2)C1`: the “activity, negative = inhibition” value was 17.5% (inactive).
For `COC(=O)N1CCC[C@@]2(CCN(c3ncccn3)C2)C1`, the “activity, negative = inhibition” value is 3.42% (inactive).
On the same count and under the same terms, then `Cc1cc(C)c(NC(=O)C2CCCN2C)c(C)c1` (stereo not drawn), with -28.8% (inactive).
On the same count and under the same terms, in the case of `COC(=O)Nc1nc2ccc(C(=O)c3cccs3)cc2[nH]1` it was -12.3% [at 25.6 µM] (inactive).
On to `COC(=O)c1sccc1NC(=O)CSc1ccc(Cl)cc1`, for which the AC50 was 7.08 µM (active).
Take `O=C(/C=C/c1cccnc1)c1ccc(NC(=O)c2cccc(Br)c2)cc1`: the AC50 was 2.51 µM (active).
With `CSc1ccc2c(c1)[C@H](N1CCN(C)CC1)Cc1ccccc1S2`, the AC50 entry was “inactive and 2.51 µM (active) and 7.94 µM (active)”.
With `O=C(CSc1nnc(-c2ccco2)n1-c1ccccc1)NCc1ccco1`, the AC50 is 8.91 µM (active).
`O=C(Nc1cccc(-c2cn3cccnc3n2)c1)c1ccco1`: the “activity, negative = inhibition” value is -20.9% (inactive).
The same measure, in the same setting: in the case of `Cc1nn(C)c(Cl)c1S(=O)(=O)N[C@@H](c1ccccc1)[C@]1(C)C[C@H]1[C@@H](C)C(=O)Nc1ccc2ccccc2c1` it was -25.4% (inactive); in that of `O=S(=O)(c1ccccc1)N1CCC2(CCN(Cc3nccs3)CC2)CC1`, -13.1% (inactive).
For the compound `Cc1ccc(OCCCC(=O)Nc2ccccc2C(F)(F)F)cc1`, the AC50 is 6.31 µM (active).
For the compound `Cc1cccc(-n2nnc3cnn(C)c3c2=O)c1`, the “activity, negative = inhibition” value was -24.5% (inactive).
Same read-out and setting: in the case of `Cc1nc2ccccn2c1C(=O)N/N=C/c1ccccc1[N+](=O)[O-]` it was -3.18% (inactive).
In the case of `Cc1noc(C)c1-c1nccc(NCCN2CCOCC2)n1`, the “activity, negative = inhibition” value was -26.3% (inactive).
`CCCNc1c(F)c(F)c2c(C)c3ccccc3nc2c1F`: the concentration at half-maximal activity (AC50) is 10 µM (active).
Same read-out and setting: then `COC(=O)Cn1c(=O)c2c(nc(Br)n2Cc2ccccc2Cl)n(C)c1=O`, with 0.891 µM (active).

Values taken from PubChem BioAssay AID1851 (National Center for Advancing Translational Sciences (NCATS), 2009).
